Screening data from PubChem.
BAZ2B block: blocks human BAZ2B; AlphaScreen BAZ2B-H3K14Ac peptide displacement; Potency, µM (top dose mostly 114 µM), usual class: inhibitors; 360,000 tested, 4.4% active; AID 504333; also: nearly all actives have a fitted effect of over 60% in size
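Protein-peptide AlphaScreen: BAZ2B 50 nM, b-H3K14Ac 50 nM, 1x PBS pH 7.4 + 0.01% Tween-20. Preincubation 30 min RT; cpd 30 min RT (top 110 uM); beads 20 min RT, light-protected.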
PLK1 PBD inh: PLK1 (human) polo-box domain binding inhibition; 360,000 tested, 2.8% active; Plk1 PBD binding of FITC phosphopeptide, fluorescence polarization; Potency, µM, most hits filed as inhibitors; also: series mostly up to about 57 µM; nearly all actives have a fitted effect of over 65% in size
Target sequence (P53350 whole entry, looked up, the tested form may be a part): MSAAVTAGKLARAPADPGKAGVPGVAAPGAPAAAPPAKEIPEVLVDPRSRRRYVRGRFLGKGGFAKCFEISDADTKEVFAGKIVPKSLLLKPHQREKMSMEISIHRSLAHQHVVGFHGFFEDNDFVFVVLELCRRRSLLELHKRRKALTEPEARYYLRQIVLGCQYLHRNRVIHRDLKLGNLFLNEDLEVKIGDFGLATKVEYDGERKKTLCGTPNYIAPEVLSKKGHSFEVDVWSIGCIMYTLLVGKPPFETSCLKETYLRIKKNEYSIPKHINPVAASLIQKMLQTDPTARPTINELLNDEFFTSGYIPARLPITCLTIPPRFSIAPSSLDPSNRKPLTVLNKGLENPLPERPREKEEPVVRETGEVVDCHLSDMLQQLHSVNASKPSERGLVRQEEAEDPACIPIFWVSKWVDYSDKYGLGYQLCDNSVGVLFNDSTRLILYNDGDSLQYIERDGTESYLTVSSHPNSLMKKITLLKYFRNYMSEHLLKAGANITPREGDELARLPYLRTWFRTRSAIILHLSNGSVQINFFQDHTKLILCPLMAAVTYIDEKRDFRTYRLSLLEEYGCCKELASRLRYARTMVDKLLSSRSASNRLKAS
G9a block: G9a (human) methyltransferase inhibition | G9a H3K9 monomethylation, AlphaScreen, 2 h | Potency, µM (highest dose often 102 µM), hits mostly inhibitors | 350,000 tested, 8.8% active; also: nearly all actives have a fitted effect of over 75% in size
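Chemiluminescent proximity detection of H3K9 monomethylation, read after 10 min bead incubation in the dark. Reaction: 20 nM G9a, 500 nM biotin-H3K9 peptide, 20 uM SAM cofactor, 2 h, room temperature, following 15 min enzyme-compound preincubation.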
HP1b chromo inh: inhibitors of HP1-beta chromodomain binding to methylated histone tails | AlphaScreen HP1-beta / biotin-H3K9me3 peptide binding | Potency, µM (doses to about 114 µM), usual class: inhibitors | 390,000 tested, 0.56% active | AID 540317; also: nearly all actives have a fitted effect of over 70% in size
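HP1-beta protein (50 nM final) preincubated 30 min at room temperature with biotinylated H3(1-18)K9me3 peptide (50 nM) in PBS pH 7.4, 0.01% Tween-20, then compound added for 30 min. AlphaScreen streptavidin donor/nickel chelate acceptor beads (10 ug/mL final), 30 min dark, luminescence read.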
VDR inhibitor: inhibitors of human vitamin D receptor. VDR-SRC2-3 peptide fluorescence polarization, 2 h. 400,000 tested, 0.93% active. P11473. Potency, µM, actives largely listed as inhibitors
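FP read-out; VDR + SRC2-3 coactivator peptide; 23 nl compound by pintool; 2 h RT incubation; reagents held at 4 deg C, protected from light.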
JMJD2A Tudor: inhibitors of human JMJD2A Tudor domain; O75164; AlphaScreen JMJD2A-Tudor / H3K4me3 peptide binding; Potency, µM (series often up to 114 µM), usual class: inhibitors; 390,000 tested, 4.4% active; AID 504339; also: nearly all actives have a fitted effect of over 50% in size
Each line names hits and unclear results; the compound was inactive in the other large screens. Sampled rows, rich in hits. Any-hit rate of the full collection: about 11%. Calls follow the shape of the dose curve; as a rule, active = well fitted curve in the direction sought with a large enough effect; inconclusive = small, poorly fitted or top-dose-only effect, or another doubt; inactive = no such curve, though single readings can be large; an effect the other way counts as inactive or inconclusive.

CCn1c(SCC(=O)NC(C)(C)C)nnc1-c1ccccn1	BAZ2B block inconclusive, G9a block 56µM
O=C(O)COCC(=O)NCc1csc2ccccc12	G9a block 50µM
O=C(NCCCSc1ccccc1)c1cccnc1	G9a block 28µM
CCCCNC(=O)c1cccc(-n2cnc3cccnc32)c1C	none (no result: PLK1 PBD inh)
CC(=O)N1CCc2cc(C(=O)CN3CCN(c4ccccc4F)CC3)ccc21	G9a block 14µM
O=C1CNC(=O)c2cc(Cl)ccc2N1	none (no result: BAZ2B block, G9a block, HP1b chromo inh, VDR inhibitor, JMJD2A Tudor)
COc1ccc(-c2nc(CSCC(=O)N3CCN(c4cccc(C)c4)C(C)C3)c(C)o2)cc1OC (stereo not drawn)	BAZ2B block 45µM, G9a block 45µM, JMJD2A Tudor 56µM
CCOc1ccccc1/C=C(\C#N)C(=O)Nc1cccc(C(=O)O)c1	VDR inhibitor inconclusive
O=C(CSc1ccccn1)Nc1ccc2ccccc2c1	none (no result: PLK1 PBD inh, HP1b chromo inh, VDR inhibitor, JMJD2A Tudor)
Cc1ccc(C)c(OCCN2CCOCC2)c1	G9a block inconclusive
CNC(=S)NNC(=O)COc1ccc(C)c(C)c1	G9a block 32µM, JMJD2A Tudor 50µM
COc1ccc(NCc2cccn2-c2nnc(N3CCC(C)CC3)s2)c(OC)c1	BAZ2B block inconclusive, G9a block 5.6µM, HP1b chromo inh inconclusive, JMJD2A Tudor 28µM (no result: PLK1 PBD inh)
COc1ccc(/C=C(/C#N)C(=O)Nc2cccc([N+](=O)[O-])c2)cc1C(=O)O	BAZ2B block inconclusive, G9a block 44.7µM
Cc1ccc(S(=O)(=O)N/N=C2\C(=O)C3(C)CCC2C3(C)C)cc1 (stereo not drawn)	BAZ2B block inconclusive, G9a block 14µM
COC(=O)c1ccccc1NC(=O)/C=C/c1cc(OC)c(OC)c(OC)c1	none
Cc1sc(NC(=O)c2cc(-c3ccccc3)nc3ccccc23)c(C(N)=O)c1C	none
CN(C(=O)CSc1n[nH]c(=O)[nH]c1=O)c1ccccc1	none (no result: BAZ2B block, G9a block)
O=C1/C(=C/c2ccc(O)c(O)c2)SC(=S)N1Nc1ccccc1	BAZ2B block 3.5µM, G9a block 10µM, HP1b chromo inh 7.1µM, JMJD2A Tudor 10µM
COc1ccc(C2C(C(=O)c3ccc(C)o3)=C(O)C(=O)N2c2cc(C)on2)cc1OC (stereo not drawn)	G9a block inconclusive, JMJD2A Tudor inconclusive
COc1ccc(C2Nc3ccccc3C(=O)N2Cc2ccncc2)cc1COc1ccc(NC(C)=O)cc1 (stereo not drawn)	JMJD2A Tudor 79µM (no result: BAZ2B block, PLK1 PBD inh, G9a block, HP1b chromo inh, VDR inhibitor)
CN(C)C(=O)c1ccc(-c2nc(NC3CCNCC3)c3ccccc3n2)cc1	none (no result: BAZ2B block, PLK1 PBD inh, HP1b chromo inh, JMJD2A Tudor)
O=C(Nc1ccc(Br)cc1F)c1ccc2nsnc2c1	PLK1 PBD inh 5.32µM, VDR inhibitor inconclusive, JMJD2A Tudor inconclusive
Cc1nnc(N2C(=O)c3oc4ccccc4c(=O)c3C2c2cccc(OCCC(C)C)c2)s1 (stereo not drawn)	BAZ2B block inconclusive (no result: PLK1 PBD inh)
COc1ccc(NC(=S)N(CCCN2CCCC2)Cc2cccn2Cc2ccc(Cl)cc2)cc1Cl	BAZ2B block 28.2µM, G9a block 28.2µM, JMJD2A Tudor inconclusive
COc1ccc(Br)cc1CNC(=O)Nc1cccs1	G9a block inconclusive
CC(C)CN1C(=O)/C(=C/c2c(N3CCc4ccccc4C3)nc3ccccn3c2=O)SC1=S	G9a block 35µM (no result: PLK1 PBD inh, HP1b chromo inh, VDR inhibitor, JMJD2A Tudor)
CCOC(=O)c1noc2ncnc(N3CCC(C)CC3)c12	none (no result: PLK1 PBD inh)
C#CCOCCOCCOCCNc1nc(N2CCN(C(=O)CCCCCCCCCCNC(=O)[C@H]([C@@H](C)CC)n3cc(CCCCCN)nn3)CC2)nc(N2CCN(C(=O)CCCCCCCCCCNC(=O)[C@@H]([C@H](C)CC)n3cc(CCCCCN)nn3)CC2)n1	BAZ2B block 50µM (no result: PLK1 PBD inh, HP1b chromo inh, VDR inhibitor, JMJD2A Tudor)
O=C1NC(=Nc2ccc(F)cc2)CS1	PLK1 PBD inh inconclusive, G9a block 31.6µM
COCCNC(=O)c1ccccc1N(Cc1ccccc1)S(=O)(=O)c1ccccc1	none (no result: BAZ2B block, G9a block)
CCN1CCS/C1=C\C=C\C1=[N+](CC)CCS1	G9a block 3.2µM
O=c1cc(-c2ccccc2)[nH]n1-c1nc2ccccc2s1	PLK1 PBD inh 21µM
CCc1cc2c(-c3ccccc3)cc(=O)oc2cc1OC(C)C(=O)NCC1CCC(C(=O)O)CC1 (stereo not drawn)	none
